# Source: PubChem BioAssay (National Center for Advancing Translational Sciences (NCATS))
# Compounds with a hit are over-represented: about 6.5% of the library has one in this group of screens.
# VACV Venus inh = inhibitors of vaccinia virus (Venus reporter) | Vaccinia virus Venus reporter expression, fluorescence | AID 720580 | Potency, µM (top dose mostly 36.5 µM), usual class: inhibitors | actives 0.46% (n = 330,000); calls by dose curve; tested in A549 cells; note: nearly all actives have a fitted effect of over 30% in size
# HCMV inh = inhibitors of human cytomegalovirus; actives 4.5% (n = 410,000); HFF cells, HCMV-luciferase reporter, 72 h; stronger effect = lower value; activity change, negative = inhibition, % at 57.5 µM; in the data active = activity change below about -60%; inconclusive = no clear call, values can overlap the other calls; inactive = above about -39%
#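 Cell-based, HFFs, 1000 cells/well, 16 h 37C; cpds in DMSO + HCMV-luc, MOI 1 PFU/cell; 72 h 37C; OneGlo luminescence after 5 min RT; norm. to buffer vs Salinomycin 10uM.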
# Vaccinia mCherry = vaccinia inhibition (mCherry reporter). Vaccinia virus mCherry reporter infection, fluorescence. AID 720579. Potency, µM (doses to about 36.5 µM), actives largely listed as inhibitors. actives 0.63% (n = 310,000); calls by dose curve; tested in A549 cells; note: nearly all actives have a fitted effect of over 35% in size
# Lassa entry inh = inhibitors of Lassa virus binding or cell entry. Lassa virus pseudotype entry inhibition, cell reporter. Potency, µM (top dose mostly 37.9 µM), actives largely listed as inhibitors. actives 1.2% (n = 300,000). AID 540256; calls by dose curve; tested in HEK293 cells; note: nearly all actives have a fitted effect of over 50% in size
# Marburg entry inh = blocks Marburg virus binding to or entry into cells | Potency, µM (highest dose often 37.8 µM), hits mostly inhibitors | Marburg virus pseudotyped entry inhibition, cell reporter | AID 540276 | actives 1.8% (n = 300,000); calls by dose curve; tested in HEK293 cells
# FMDV inh = foot and mouth disease virus antiviral activity. FMDV antiviral cell-based qHTS. Potency, µM (top dose mostly 57.9 µM), usual class: inhibitors. actives 1.2% (n = 410,000). AID 1159524; calls by dose curve; tested in HEK293T cells; note: read-out not given here; nearly all actives have a fitted effect of over 45% in size
# A number is an active result; . = inactive; ? = inconclusive; / = not tested or not shown; [ ] = another dose, or the depositor's remark.
SMILES,VACV Venus inh,HCMV inh,Vaccinia mCherry,Lassa entry inh,Marburg entry inh,FMDV inh
N#C/C(=C\c1cccn1-c1ccccc1)C(=O)NC1CCCCC1,.,.,.,.,?,.
CC(C)(C)c1ccc(NC(=O)N2CCCN(c3ccc([N+](=O)[O-])cn3)CC2)cc1,?,-73.0,.,?,.,31.6µM
COc1ccccc1CC(=O)N1CCN(c2ccccn2)CC1,?,-73.5,/,.,.,.
C=CCN(c1ccccc1OC)S(=O)(=O)c1cccc(C(=O)OCC(=O)c2c[nH]c3ccccc23)c1,.,.,.,9.2µM,?,?
CN(C)S(=O)(=O)c1ccc(C(=O)NCCN2C(=O)S/C(=C\c3cccnc3)C2=O)cc1,.,.,.,.,.,.
O=C(CSc1nnc(SCc2ccccc2)s1)N/N=C/c1c[nH]c2ccccc12,.,.,.,.,?,.
CC(=O)c1c(CSc2ccccc2)oc2ccc(O)c(CN(C)C)c12,.,-69,.,?,?,.
CCOC(=O)c1cnc(SCc2ccccc2)nc1N,.,.,.,.,?,/
CC(C)(CO)NCc1ccccc1OCC(=O)Nc1ccccc1,.,.,.,.,.,/
COc1ccc(NC(=O)c2cc(-c3cccc(OC)c3)on2)cc1,.,.,.,?,.,.
CS(=O)(=O)c1cccc(C(=O)Nc2ccc(-c3nc4ccccc4[nH]3)cc2)c1,?,-65.1,?,.,?,.
COc1ccc(CCNC(=O)/C=C\c2ccccc2)cc1OC,.,?,.,.,.,.
CCn1c(O)c(N=NC(=O)CNC(=O)c2ccco2)c2ccccc21,?,-62,.,/,/,.
CCC(CC)C(=O)Nc1cccc(-c2nc3cccnc3s2)c1C,.,.,.,.,/,?
O=C(Nc1ccc(F)cc1)c1ccc(Cn2nc(N3CCN(c4ccccc4)CC3)ccc2=O)o1,?,-62,.,?,/,?
Cc1cnc(-n2ncc(C(=O)NCCCc3ccncc3)c2C)nc1-c1ccc(F)cc1,?,/,.,/,/,.
C=CCn1c(O)c(C(CC)=NCc2cc(OC)cc(OC)c2)c(=O)[nH]c1=O,?,.,?,5.8µM,?,.
Cc1ccc(NC(=O)c2cnc(SCC(=O)N3CCCc4ccccc43)n(C)c2=O)cc1C,.,?,.,.,/,.
COc1cccc(NC(=O)N2CCc3ccccc3C2)c1,.,.,.,.,.,.
C/C=C/C(=O)OCC(=O)Nc1ccc(OC)c(OC)c1,?,.,?,.,.,.
COc1ccccc1CCNC(=O)Cc1c(C)c2c(O)cc(C)cc2oc1=O,.,.,.,.,.,.
CSc1nc(NCCCN(C)C)c2c3c(sc2n1)CN(C)CC3,/,.,/,/,/,/
CC(C)(C)c1ccc(Oc2nc3ccccn3c(=O)c2/C=C(\C#N)c2nc3ccccc3[nH]2)cc1,.,.,.,?,?,.
c1cc[n+](CCC[n+]2ccccc2)cc1,.,-101.6,.,?,.,.
CN(/N=C/c1ccc(O)cc1O)c1nc(-c2ccccc2)cc(-c2ccccc2)n1,20µM,-62,?,.,?,.
SMILES,VACV Venus inh,HCMV inh,Vaccinia mCherry,Lassa entry inh,Marburg entry inh,FMDV inh
O=C(Nc1ccc(N2CCN(C(=O)c3ccc(Cl)cc3)CC2)cc1)c1cccs1,/,.,/,/,/,.
Cc1cc(C)c(O)c(CN(C)Cc2cc(Cl)cc(Cl)c2O)c1,?,.,2.8µM,?,3.2µM,.
O=C1OCc2ccc(NC(=O)c3ccccc3C(=O)O)cc21,/,.,/,/,/,.
C=CCNc1nc(NC2CCN(C)CC2)c2cc(OC)c(OC)cc2n1,?,/,.,/,/,/
Cc1nc(Cl)c(C(=O)NC(=O)Nc2cccc(C(F)(F)F)c2)c(C)c1[N+](=O)[O-],.,.,.,?,?,22µM
O=C(CNc1cccc([N+](=O)[O-])c1)N/N=C/c1ccc([N+](=O)[O-])o1,?,-65.5,?,?,?,.
Cc1nc2nc(SCC(=O)NCCc3ccc(Cl)cc3)nn2c(C)c1Cc1c(F)cccc1Cl,.,.,.,.,/,.
COc1ccc(-c2nc(CN3CCN(c4cc(C)nc(C)c4)CC3)c(C)o2)c2ccccc12,11µM,?,?,11µM,?,.
COc1ccccc1N1CCN(C(=O)CSc2ncnc3scc(-c4ccccc4)c23)CC1,.,.,.,6.3µM,?,?
O=C(Nc1ccc(-c2nc3cccnc3s2)cc1)c1ccco1,?,.,.,/,/,.
CCOC(=O)c1cccc(NC(=O)Cn2c(=O)c3cccn3c3ccccc32)c1,.,.,.,?,/,.
CCN(CCCNC(=O)c1cc(Nc2ccccc2OC)nc2ccccc12)c1cccc(C)c1,.,.,.,.,.,.
CCCCS(=O)(=O)c1oc(-c2ccc(F)cc2)nc1S(=O)(=O)c1ccccc1,.[7.34 µM],-99,.[7.34 µM],?,?,32µM
COC(=O)CCc1c(C)[nH]c(C(=O)OCc2ccccc2)c1C,.,.,.,7.1µM,.,.
Cc1ccc(C)c(Nc2nc3nonc3nc2N2CCOCC2)c1,.,.,.,.,.,.
COCCN1C(=O)COCc2cc(-c3ccc4c(c3)OCO4)ccc21,/,.,/,/,/,/
C[C@H]1CC[C@H]2C(=O)N(Cc3ccc(Cl)cc3)C[C@H](O)CN2[C@H]1c1ccc(Br)cc1,/,/,/,/,.,/
O=C(/C=C/Nc1ccccc1Br)c1ccccn1,.,-85,.[1.46 µM],1.1µM,?,2.2µM
O=[N+]([O-])c1ccc2nc(/C=C/c3ccc(Cl)cc3)[nH]c2c1,?,-85.8,.,?,?,/
CSc1oc(-c2ccc(F)cc2)nc1S(=O)(=O)c1ccccc1,.,.,.,.,.,/
COc1ccc2c(c1)Cc1sc(NC(=O)c3ccc(Cl)cc3)nc1-2,?,-63,?,.,?,.
CCn1c(=O)c2cc(C(=O)NCCCN3CCC(C)CC3)sc2c2ccccc21,.,-76,.,?,?,.
COc1cccc(NC(=O)CC(=O)Nc2ccc3nc4n(c(=O)c3c2)CCCCC4)c1,.,-72,.,.,.,.
C/C(=C\c1ccco1)CN1CCOc2ccc(CN3CCC(Oc4cccnc4)CC3)cc2C1,.,/,.,/,/,.
Cc1ccc(-n2c(SCc3cn4ccsc4n3)nc3ccccc3c2=O)cc1,?,-65,.[1.46 µM],?,.,.
CC1=NN(c2ccccc2)C(=O)/C1=C\C=C\c1ccccc1,.,-97.6,.,?,?,22.4µM
Cc1cc(C)cc(NC(=O)c2cc(S(=O)(=O)NCCC3=CCCCC3)ccc2F)c1,.,.,.,.,/,.
CCc1ccc(OC)c(S(=O)(=O)Nc2ccc(Cc3ccncc3)cc2)c1,.,-75.0,?,12.6µM,?,.
O=C(Cn1cc(SCc2ccc(C(F)(F)F)cc2)c2ccccc21)N1CCCC1,.,.,.,?,/,.
Cc1ccc(C)c(Oc2ncnc(N)c2[N+](=O)[O-])c1,.,?,.,.,.,.
